The text below walks through data of PubChem BioAssay (NCATS).

Inconclusive results are not listed. A number with no mark means an inactive call. Activity calls are given as the source filed them. Calls follow the shape of the dose curve; as a rule, active = well fitted cell-killing curve with a large enough effect; inconclusive = small, poorly fitted or top-dose-only effect, or effect the other way; inactive = no such curve, though single readings can be large or run the other way.
Potency is read from the fitted curve at half-maximal effect.

This assay is described as follows: Quantitative High-Throughput drug screen in 47 multiple myeloma cell lines against the NCATS MIPE library collection: EJM_DSMZ cell viability assay (AID 1918926; also: nearly all actives have a fitted effect of over 30% in size;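 as to viability, % of control: 100% = DMSO-only wells and 0% = media-only wells without cells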). The note with it: EJM myeloma cell viability, CellTiter-Glo ATP, 48 h; series mostly up to 45.8 µM; viability, % of control: at the top concentration. The essentials:
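qHTS of the MIPE 4.0 collection: 500 myeloma cells/well, 48 h drug exposure at 37C in 5% CO2, then CellTiter-Glo for 5 min at room temperature before luminescence reading.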
In general terms: Cellular ATP, detected with luciferase, serves as a proxy for viable cell number.
Regarding `CN1CCC(=C2c3ccccc3CC(=O)c3sccc32)CC1`, the Potency is 20.9 µM (active).
As to `Cn1c(=O)c2[nH]cnc2n(C)c1=O`, the “viability, % of control” value is 115%.
For `CN1CCN(CCCN2c3ccccc3Sc3ccc(Cl)cc32)CC1`, the Potency was 23.5 µM (active).
Consider `Clc1ccc2c(c1)C(N1CCNCC1)=Nc1ccccc1O2`, for which the “viability, % of control” value is 88.6%.
Consider `CC#C[C@]1(O)CC[C@H]2[C@@H]3CCC4=CC(=O)CCC4=C3[C@@H](c3ccc(N(C)C)cc3)C[C@@]21C`, for which the Potency was 1.32 µM (active).
Same read-out and setting: the figure for `Cn1cnc2c1c(=O)[nH]c(=O)n2C` is 20.9 µM (active).
For `O=C(c1ccc(F)cc1)C1CCN(CCn2c(=O)[nH]c3ccccc3c2=O)CC1`, the “viability, % of control” value was 90.9%.
On the same count and under the same terms, the figure for `CN(CCOc1ccc(NS(C)(=O)=O)cc1)CCc1ccc(NS(C)(=O)=O)cc1` is 103%.
Regarding `NC(=O)NO`, the Potency was 0.526 µM (active).
For the compound `Cc1ccc(-c2cc(C(F)(F)F)nn2-c2ccc(S(N)(=O)=O)cc2)cc1`, the “viability, % of control” value was 85.6%.
Consider `Nc1nc2c(ncn2COC(CO)CO)c(=O)[nH]1`, for which the Potency is 14.8 µM (active).
Take `CN(C)CCCN1c2ccccc2CCc2ccc(Cl)cc21`: the Potency was 0.264 µM (active).
`COc1ccccc1N1CCN(CC(O)COc2cccc3ccccc23)CC1` (stereo not drawn): the “viability, % of control” value is 94.5%.
